KDM4E inh – blocks human JMJD2E demethylase activity; JMJD2E catalytic domain, FDH-coupled NADH fluorescence (FDH is formaldehyde dehydrogenase); Potency, µM (highest dose often 57.1 µM), hits mostly inhibitors; hit rate 1.6% among 230,000; AID 2147; further: nearly all actives have a fitted effect of over 50% in size
PNC assembly inh – perinucleolar compartment assembly inhibition. AID 2417. hit rate 3.1% among 140,000. activity change (PNC), negative = inhibition, % at 10 µM. PC3M PTB-GFP, PNC prevalence imaging, 16 h; active compounds read low;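 active means readout at or below -70, meaning at least 70% loss of cells showing the perinucleolar compartment, a nuclear body marking cancer cells; inconclusive means readout between -30 and a set limit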
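Read-out is percentage of cells bearing a perinucleolar compartment, from automated 20x imaging of fixed, Hoechst-stained PC3M PTB-GFP cells. Cells were seeded 4 h, then exposed 16 h to compound (23 nl of library stock) in duplicate plates.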
ALDH1A1 inh – ALDH1A1 (human) enzyme inhibition; P00352; Purified ALDH1A1, NADH fluorescence, propionaldehyde substrate; Potency, µM (top dose mostly 75.3 µM), actives largely listed as inhibitors; hit rate 7.3% among 220,000; AID 1030
HPGD inh – blocks human HPGD enzyme activity; purified HPGD, NADH fluorescence kinetic, PGE2 substrate; Potency, µM, most hits filed as inhibitors; hit rate 4.3% among 150,000
Target sequence (P15428 whole entry, looked up): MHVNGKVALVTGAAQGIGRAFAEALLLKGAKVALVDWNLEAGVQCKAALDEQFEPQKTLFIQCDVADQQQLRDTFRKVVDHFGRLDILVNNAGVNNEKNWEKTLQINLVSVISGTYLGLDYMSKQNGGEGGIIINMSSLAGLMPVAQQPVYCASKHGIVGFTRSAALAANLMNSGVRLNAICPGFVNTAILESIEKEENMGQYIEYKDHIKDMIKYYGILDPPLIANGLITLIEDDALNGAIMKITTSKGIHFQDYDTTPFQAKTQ
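NADH formation kinetics: reaction with 30 uM PGE2 and 1 mM NAD+ (final), 20 nM enzyme, Tris-HCl pH 8 with Tween 20, after 15 min compound preincubation at room temperature. Fluorescence change, last versus first of five reads.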
Numbers stand for hits; 0 = inactive; ? = inconclusive; - = no result given; [ ] = another dose, or the depositor's remark. Compounds with a hit are over-represented: about 11% of the library has one in this group of screens. Unless noted, the call rests on the fitted dose curve; in most records, active means well fitted inhibition curve with a large enough effect (not every such curve was filed as active); inconclusive means small, poorly fitted or top-dose-only effect, or another doubt; inactive means no such curve, though single readings can be large or run the other way.

SMILES | KDM4E inh | PNC assembly inh | ALDH1A1 inh | HPGD inh
COc1ccc(Oc2coc3cc(OC(=O)/C=C/c4ccccc4)ccc3c2=O)cc1 | ? | -81 | 0 | 0
COc1ccccc1-c1ccc(Nc2ccc(C(=O)N3CCOCC3)cc2)nn1 | 0 | 0 | ? | 7.9µM
CCCC(=O)Nc1ccc(C(=O)N2CCCC2)cc1 | 0 | ? | 0 | 14µM
CC(C)(C)N/C=C(\C#N)S(=O)(=O)c1ccc(Br)cc1 | 0 | - | - | -
CN(C)c1ccc(CNC(=O)C2CCN(S(=O)(=O)c3ccc4c(c3)CCC(=O)N4)CC2)cc1 | 0 | 0 | 18µM | 0
O=C(COc1ccccc1C(=O)NCc1ccccn1)Nc1ccc(Br)cc1 | 0 | - | 0 | -
CCOC(=O)c1nc(C)sc1-c1ccnn1S(=O)(=O)c1cccc(Cl)c1 | 0 | - | ? | -
COC(=O)c1sccc1NC(=O)COc1ccccc1Cl | 0 | 0 | 0 | 0
CCOC(=O)c1c(NC(=O)CSc2nnc(-c3ccccc3)o2)sc(C(C)=O)c1C | 0 | 0 | ? | 18µM
CCOc1cc(CNCCc2c[nH]c3ccccc23)cc(Cl)c1OCC(N)=O | 0 | - | - | -
O=C(O)C(Cc1ccccc1)N1C(=O)/C(=C/C=C/c2ccco2)SC1=S (centres undefined) | 7.9µM | - | 3.2µM | -
COc1ccc(N2CCN(C(=O)CSc3nc4[nH]ncc4c(=O)n3-c3cccc4ccccc34)CC2)cc1 | 0 | - | 0 | -
O=C(NC[C@H](O)c1ccccc1)c1ccccc1 | 0 | - | 0 | 0
O=C(O)/C=C\C(=O)Nc1ncn[nH]1 | - | - | 0[13.5 µM] | 0
CCOC(=O)c1c(NC(=O)CSc2n[nH]c(CNc3ccccc3)n2)sc(C)c1C | 0 | 0 | 0 | 0
CCOC(=O)N1CCN(Cc2nc3c(c(=O)n(C)c(=O)n3C)n2Cc2cc(C)ccc2C)CC1 | 0 | ? | 0.89µM | 0
CC(C)C1NC(=S)N(C2CCCCC2)C1=O (centres undefined) | 0 | 0 | 0 | 0
COc1cccc(-c2c(C#N)c(SC)nc3cc(C)nn23)c1 | 0 | - | - | -
C=CCN(CC=C)C(=O)c1ccc(OC2CCN(S(=O)(=O)N(C)C)CC2)cc1 | 0 | - | 0 | -
CCCOc1ccc(C(C)=O)cc1CN1CCOCC1 | 0 | 0 | 0 | 0
COc1cc(-c2ccc(N=Nc3ccc4c(S(=O)(=O)O)cc(S(=O)(=O)O)c(N)c4c3O)c(OC)c2)ccc1N=Nc1ccc2c(S(=O)(=O)O)cc(S(=O)(=O)O)c(N)c2c1O | 3.55µM | - | ? | 14.1µM
O=C(CCSc1ccccn1)c1ccccc1 | 0 | - | 0.25µM | -
CC(=O)ON(C(C)=O)S(=O)(=O)c1ccc(Cl)cc1 | 0 | - | 0 | 0
CCSc1nc(=S)cc(C)[nH]1 | 0 | - | 28µM | -
c1ccc(-c2nnc(CSc3ccc4c(c3)OCCO4)o2)cc1 | 0 | - | 0 | -
NC(=O)c1ccc(NC(=O)COC(=O)c2ccc3c(c2)OCCO3)cc1 | 0 | - | - | -

From PubChem BioAssay
